From PubChem BioAssay AID1159580 (chemical genetic matrix, 2015)
The whole screen tested about 5,500 compounds, of which about 2,000 (36%) were called active. About 18% were inconclusive and are not listed. Rule as the data show it: active = normalized growth mostly below about 0.91 (no sharp cut-off); inconclusive = no clear call, values can overlap the other calls; inactive = mostly above about 0.92. The list shows a part of the results. Where a SMILES comes first, the peptide text is derived from it.

Assay: chemical genetic growth profiling, strain panel (AID 1159580);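 also: tested at 20 µM; growth read once vehicle control cultures reached saturation at 30 °C; 1 = growth at the plate median or of vehicle wells; lower values mean less growth of the strain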
Settings: growth OD

Measured: normalized growth

CC(=O)N[C@@H](CC(=O)O)C(=O)N[C@@H](CCC(=O)O)C(=O)O (Ac-Asp-Glu-OH)
inactive: S. cerevisiae deletion strains, locus YJR075W, strain HOC1, stronger effect = lower value 1.01 | S. cerevisiae deletion strains, locus YKL009W, strain mrt4, stronger effect = lower value 0.987 | S. cerevisiae deletion strains, locus YKL068W, stronger effect = lower value 0.997 | S. cerevisiae deletion strains, locus YKL085W, strain MDH1 (second series), stronger effect = lower value 0.985 | S. cerevisiae deletion strains, locus YKL085W, strain MDH1, stronger effect = lower value 0.985 | S. cerevisiae deletion strains, locus YKL160W, strain elf1, stronger effect = lower value 1.01 | S. cerevisiae deletion strains, locus YKL190W, strain CNB1, stronger effect = lower value 1.02 | S. cerevisiae deletion strains, locus YKR001C, strain vps1, stronger effect = lower value 0.989 | S. cerevisiae deletion strains, locus YKR026C, strain gcn3, stronger effect = lower value 1 | S. cerevisiae deletion strains, locus YKR091W, strain srl3, stronger effect = lower value 0.996 | S. cerevisiae deletion strains, locus YLL001W, strain dnm1, stronger effect = lower value 0.994 | S. cerevisiae deletion strains, locus YLL026W, stronger effect = lower value 1 | S. cerevisiae deletion strains, locus YLL041C, strain sdh2, stronger effect = lower value 1 | S. cerevisiae deletion strains, locus YLR027C, strain aat2, stronger effect = lower value 1.01 | S. cerevisiae deletion strains, locus YLR039C, strain RIC1, stronger effect = lower value 1.04 | S. cerevisiae deletion strains, locus YLR058C, strain SHM2, stronger effect = lower value 1.01 | S. cerevisiae deletion strains, locus YLR102C, strain apc9, stronger effect = lower value 0.984 | S. cerevisiae deletion strains, locus YLR113W, strain HOG1, stronger effect = lower value 0.987 | S. cerevisiae deletion strains, locus YLR221C, strain rsa3, stronger effect = lower value 1 | S. cerevisiae deletion strains, locus YLR258W, strain gsy2, stronger effect = lower value 0.992 | S. cerevisiae deletion strains, locus YLR262C, strain YPT6 (second series), stronger effect = lower value 1.02 | S. cerevisiae deletion strains, locus YLR262C, strain YPT6, stronger effect = lower value 1.04 | S. cerevisiae deletion strains, locus YLR268W, strain sec22, stronger effect = lower value 0.981 | S. cerevisiae deletion strains, locus YLR320W, strain mms22, stronger effect = lower value 1 | S. cerevisiae deletion strains, locus YLR330W, strain CHS5, stronger effect = lower value 1.02 | S. cerevisiae deletion strains, locus YLR342W, strain FKS1 (second series), stronger effect = lower value 0.996 | S. cerevisiae deletion strains, locus YLR342W, strain FKS1, stronger effect = lower value 1 | S. cerevisiae deletion strains, locus YLR357W, strain rsc2, stronger effect = lower value 0.987 | S. cerevisiae deletion strains, locus YLR370C, strain arc18, stronger effect = lower value 1.02 | S. cerevisiae deletion strains, locus YLR371W, strain rom2, stronger effect = lower value 0.99 | S. cerevisiae deletion strains, locus YLR384C, strain iki3, stronger effect = lower value 0.998 | S. cerevisiae deletion strains, locus YLR418C, strain cdc73, stronger effect = lower value 0.982 | S. cerevisiae deletion strains, locus YML016C, strain PPZ1, stronger effect = lower value 1.02 | S. cerevisiae deletion strains, locus YML032C, strain rad52, stronger effect = lower value 0.985 | S. cerevisiae deletion strains, locus YML120C, strain ndi1, stronger effect = lower value 1.01 | S. cerevisiae deletion strains, locus YML124C, strain tub3, stronger effect = lower value 0.984 | S. cerevisiae deletion strains, locus YMR058W, strain fet3, stronger effect = lower value 1.01 | S. cerevisiae deletion strains, locus YMR078C, strain ctf18, stronger effect = lower value 1 | S. cerevisiae deletion strains, locus YMR125W, strain sto1, stronger effect = lower value 0.987 | S. cerevisiae deletion strains, locus YMR129W, stronger effect = lower value 1.01 | S. cerevisiae deletion strains, locus YMR205C, strain PFK2, stronger effect = lower value 0.967 | S. cerevisiae deletion strains, locus YMR223W, strain ubp8, stronger effect = lower value 0.983 | S. cerevisiae deletion strains, locus YMR231W, strain pep5, stronger effect = lower value 1.01 | S. cerevisiae deletion strains, locus YMR263W, strain SAP30, stronger effect = lower value 1.03 | S. cerevisiae deletion strains, locus YMR307W, strain GAS1, stronger effect = lower value 1.01 | S. cerevisiae deletion strains, locus YNL067W, strain RPL9B, stronger effect = lower value 1.02 | S. cerevisiae deletion strains, locus YNL071W, strain lat1, stronger effect = lower value 1.02 | S. cerevisiae deletion strains, locus YNL128W, strain TEP1, stronger effect = lower value 1.02 | S. cerevisiae deletion strains, locus YNL153C, strain GIM3, stronger effect = lower value 1.01 | S. cerevisiae deletion strains, locus YNL183C, strain NPR1, stronger effect = lower value 0.894 | S. cerevisiae deletion strains, locus YNL209W, strain ssb2, stronger effect = lower value 0.997 | S. cerevisiae deletion strains, locus YNL233W, strain BNI4, stronger effect = lower value 1.02 | S. cerevisiae deletion strains, locus YNL248C, strain rpa49, stronger effect = lower value 1.01 | S. cerevisiae deletion strains, locus YNL250W, strain rad50, stronger effect = lower value 0.982 | S. cerevisiae deletion strains, locus YNL271C, strain bni1, stronger effect = lower value 0.984 | S. cerevisiae deletion strains, locus YNL298W, strain CLA4, stronger effect = lower value 0.987 | S. cerevisiae deletion strains, locus YNL307C, strain MCK1, stronger effect = lower value 0.988 | S. cerevisiae deletion strains, locus YNL322C, strain KRE1 (second series), stronger effect = lower value 1 | S. cerevisiae deletion strains, locus YNL322C, strain KRE1, stronger effect = lower value 1.01 | S. cerevisiae deletion strains, locus YNR049C, strain mso1, stronger effect = lower value 1.01 | S. cerevisiae deletion strains, locus YNR052C, strain pop2, stronger effect = lower value 0.991 | S. cerevisiae deletion strains, locus YOL006C, strain TOP1, stronger effect = lower value 1.03 | S. cerevisiae deletion strains, locus YOL012C, strain htz1 0.942 | S. cerevisiae deletion strains, locus YOL147C, strain pex11, stronger effect = lower value 0.987 | S. cerevisiae deletion strains, locus YOR001W, strain rrp6, stronger effect = lower value 1.01 | S. cerevisiae deletion strains, locus YOR061W, strain CKA2, stronger effect = lower value 1.01 | S. cerevisiae deletion strains, locus YOR069W, strain VPS5, stronger effect = lower value 1.01 | S. cerevisiae deletion strains, locus YOR070C, strain gyp1, stronger effect = lower value 1.01 | S. cerevisiae deletion strains, locus YOR080W, strain dia2, stronger effect = lower value 0.988 | S. cerevisiae deletion strains, locus YOR083W, strain WHI5, stronger effect = lower value 1.01 | S. cerevisiae deletion strains, locus YOR106W, strain vam3, stronger effect = lower value 1.02 | S. cerevisiae deletion strains, locus YOR136W, strain idh2, stronger effect = lower value 0.99 | S. cerevisiae deletion strains, locus YOR144C, strain elg1, stronger effect = lower value 1 | S. cerevisiae deletion strains, locus YOR184W, strain ser1, stronger effect = lower value 0.979 | S. cerevisiae deletion strains, locus YOR231W, strain MKK1, stronger effect = lower value 0.982 | S. cerevisiae deletion strains, locus YOR265W, strain rbl2, stronger effect = lower value 1.01 | S. cerevisiae deletion strains, locus YOR270C, strain vph1, stronger effect = lower value 1.1 | S. cerevisiae deletion strains, locus YOR290C, strain snf2, stronger effect = lower value 0.975 | S. cerevisiae deletion strains, locus YOR316C, strain cot1, stronger effect = lower value 0.997 | S. cerevisiae deletion strains, locus YPL051W, strain arl3, stronger effect = lower value 1.01 | S. cerevisiae deletion strains, locus YPL055C, strain LGE1, stronger effect = lower value 1.02 | S. cerevisiae deletion strains, locus YPL078C, strain atp4, stronger effect = lower value 1.03 | S. cerevisiae deletion strains, locus YPL106C, strain sse1, stronger effect = lower value 0.975 | S. cerevisiae deletion strains, locus YPL240C, strain hsp82, stronger effect = lower value 1.01 | S. cerevisiae deletion strains, locus YPL241C, strain CIN2, stronger effect = lower value 1.01 | S. cerevisiae deletion strains, locus YPL256C, strain CLN2, stronger effect = lower value 1.01 | S. cerevisiae deletion strains, locus YPR119W, strain clb2, stronger effect = lower value 0.99 | S. cerevisiae deletion strains, locus YPR141C, strain kar3, stronger effect = lower value 0.995 | S. cerevisiae deletion strains, locus YPR163C, strain tif3, stronger effect = lower value 0.99 | S. cerevisiae deletion strains, locus YPR167C, strain met16, stronger effect = lower value 0.991 | S. cerevisiae deletion strains, strain wtn01, stronger effect = lower value 0.989 | S. cerevisiae strains, strain wild type, stronger effect = lower value 1
